In PubChem BioAssay (Tox21):
A number with no mark means an inactive call. Calls of active or inactive are those of the source. Calls follow the shape of the dose curve; as a rule, active = well fitted curve in the direction sought with a large enough effect in the repeat runs; inconclusive = weak or mixed curves; inactive = flat fitted curve, though single readings scatter.

assay: qHTS assay to test for compound auto fluorescence at 590 nm (red) in HepG2 cell free culture (AID 720684); conditions: cell-free medium autofluorescence, red 540/590 nm; series mostly up to 91.3 µM; fluorescence, % of Rose Bengal: at the top concentration
How it was run: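 Rose Bengal sodium served as the reference for red signal. Test compounds were dispensed into serum-containing MEM (10% FBS) without cells, and plates were read at 540/590 nm.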
% is scaled to controls: 0 for no effect and ±100 for the full control effect.

Going from `CCN(CC)Cc1nccn1-c1ccc([N+](=O)[O-])cc1C(=O)c1ccccc1Cl` to `Oc1ccc2[nH]cc(CCCCN3CC=C(c4ccccc4)CC3)c2c1`, the “fluorescence, % of Rose Bengal” value falls from 0.14% [at 46 µM] to 0.0412% [at 46 µM].

First: NC1CCC(CC2CCC(N)CC2)CC1 (centres undefined)
Second: CC1(C)[C@H](/C=C2\CCSC2=O)[C@@H]1C(=O)OCc1coc(Cc2ccccc2)c1
The “fluorescence, % of Rose Bengal” value of the first is higher: 0.255% for the first, 0.0486% for the second.

First: Nc1ccc(N=Nc2ccccc2)cc1
Second: Nc1ccccc1-c1ccccc1
The “fluorescence, % of Rose Bengal” value of the first is higher: -0.315% for the first, -0.355% for the second.

Going from `Oc1cc(Cl)cc(Cl)c1` to `C=CCOC(=O)c1ccccc1N`, the “fluorescence, % of Rose Bengal” value rises from -0.306% to -0.0723%.

Compared with `CCCCC(CC)COC(=O)c1ccccc1C(=O)OCC(CC)CCCC` (centres undefined), `CCOP(=S)(OCC)Oc1cc(C)nc(N(CC)CC)n1` is higher in “fluorescence, % of Rose Bengal” value: -0.36% for the first, 0.0638% for the second.

In the case of `c1ccc(Nc2ccc(Nc3ccccc3)cc2)cc1`, the “fluorescence, % of Rose Bengal” value is reported as 0.0184%.

For `Clc1ccc(C(c2ccc(Cl)cc2)C(Cl)Cl)cc1`, the outcome was “inactive”.
For `CN(C)C(=S)SSC(=S)N(C)C`, the outcome was “inactive”.

First: CCN(CC)CCc1c[nH]c2ccccc12
Second: COc1ccc2[nH]cc(CCN(C(C)C)C(C)C)c2c1
The “fluorescence, % of Rose Bengal” value of the first is lower: -0.0245% [at 95.7 µM] for the first, 0.141% [at 95.7 µM] for the second.

assay: qHTS assay to test for compound auto fluorescence at 460 nm (blue) in HepG2 cell free culture (AID 720685); conditions: Cell-free culture medium, blue autofluorescence 405/460 nm; series mostly up to 91.3 µM; fluorescence, % of fluorescent control: at the top concentration
How it was run: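 Cell-free plates of MEM plus 10% FBS received 23 nL compound or DMSO vehicle; blue-channel (405/460 nm) intensity scored against triamterene as reference fluorophore.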

Compared with `CSC(=O)c1c(C(F)F)nc(C(F)(F)F)c(C(=O)SC)c1CC(C)C`, `FC(F)C(F)(F)OCC(Cn1cncn1)c1ccc(Cl)cc1Cl` (centres undefined) is lower in “fluorescence, % of fluorescent control” value: -0.0147% for the first, -0.0206% for the second.

Going from `CCOP(=O)(OCC)Oc1cc(C)nc(C(C)C)n1` to `CCOP(=S)(OCC)Oc1cc(C)nc(N(CC)CC)n1`, the “fluorescence, % of fluorescent control” value rises from -0.0447% to 0.0067%.

Going from `CCOP(=O)(Sc1ccccc1)Sc1ccccc1` to `Nc1ccccc1-c1ccccc1`, the “fluorescence, % of fluorescent control” value falls from 0.0283% to -0.0126%.

Compared with `CCC1COC(Cn2cncn2)(c2ccc(Cl)cc2Cl)O1` (centres undefined), `Clc1ccc(C(Cl)(Cl)Cl)cc1Cl` is higher in “fluorescence, % of fluorescent control” value: -0.0709% for the first, 0.0504% for the second.

Compared with `Nc1nc(N)nc(Cl)n1`, `Oc1cc(Cl)cc(Cl)c1` is lower in “fluorescence, % of fluorescent control” value: 0.106% for the first, -0.0689% for the second.

First: C[C@H]1[C@H](c2ccc(Cl)cc2)SC(=O)N1C(=O)NC1CCCCC1
Second: Cc1cnc2c(C(=O)O)c(Cl)ccc2c1
The “fluorescence, % of fluorescent control” value of the first is higher: -0.0007% for the first, -0.0691% for the second.

Going from `CCOP(=O)(OCC)Oc1nc(Cl)c(Cl)cc1Cl` to `CCOP(=S)(NC(C)C)Oc1ccccc1C(=O)OC(C)C` (centres undefined), the “fluorescence, % of fluorescent control” value rises from -0.154% to 0.0572%.

Going from `O=S1(=O)OCC2C(CO1)C1(Cl)C(Cl)=C(Cl)C2(Cl)C1(Cl)Cl` (centres undefined) to `CC1(C)[C@H](/C=C2\CCSC2=O)[C@@H]1C(=O)OCc1coc(Cc2ccccc2)c1`, the “fluorescence, % of fluorescent control” value rises from -0.0044% to 0.319%.

Going from `C#CCO` to `S=C=NCCc1ccccc1`, the “fluorescence, % of fluorescent control” value rises from -0.0248% to 0.922%.

Compared with `CCCCCCCc1ccc(O)cc1`, `CCCCC(CC)COC(=O)c1ccccc1C(=O)OCC(CC)CCCC` (centres undefined) is lower in “fluorescence, % of fluorescent control” value: -0.045% for the first, -0.203% for the second.

First: COC(=O)/C=C(\C)OP(=O)(OC)OC
Second: C=CCOC(=O)c1ccccc1N
The “fluorescence, % of fluorescent control” value of the first is higher: 0.0098% for the first, -0.037% for the second.

First: NC1CCC(CC2CCC(N)CC2)CC1 (centres undefined)
Second: Nc1ccc(N=Nc2ccccc2)cc1
The “fluorescence, % of fluorescent control” value of the first is higher: -0.0105% for the first, -0.925% for the second.

In the case of `c1ccc(Nc2ccc(Nc3ccccc3)cc2)cc1`, the “fluorescence, % of fluorescent control” value is reported as 0.001%.

Compared with `ClCBr`, `CCN(CC)CCc1c[nH]c2ccccc12` is higher in “fluorescence, % of fluorescent control” value: 0.07% [at 95.7 µM] for the first, 1.53% [at 95.7 µM] for the second.

First: CC(Cc1ccc2c(c1)OCO2)NO (centres undefined)
Second: COc1ccc2[nH]cc(CCN(C(C)C)C(C)C)c2c1
The “fluorescence, % of fluorescent control” value of the first is higher: 0.128% [at 95.7 µM] for the first, 0.0578% [at 95.7 µM] for the second.

In the case of `C[N+]1(C)[C@@H]2CC[C@H]1CC(OC(=O)C(CO)c1ccccc1)C2` (some centres undefined), the Potency is reported as “inactive”.
With `Clc1ccc(C(c2ccc(Cl)cc2)C(Cl)Cl)cc1` the Potency was “inactive”.
In the case of `CN(C)C(=S)SSC(=S)N(C)C`, the Potency is reported as “inactive”.

Compared with `O=C(O)CCCCCCNC1c2ccccc2CCc2ccccc21`, `Oc1ccc2[nH]cc(CCCCN3CC=C(c4ccccc4)CC3)c2c1` is higher in “fluorescence, % of fluorescent control” value: -0.175% [at 46 µM] for the first, -0.0767% [at 46 µM] for the second.

Compared with `CC1=C2C[C@H]3[C@@H](CC=C4C[C@@H](O)CC[C@@]43C)[C@@H]2CC[C@]12O[C@@H]1C[C@H](C)CN[C@H]1[C@H]2C`, `CCN(CC)Cc1nccn1-c1ccc([N+](=O)[O-])cc1C(=O)c1ccccc1Cl` is lower in “fluorescence, % of fluorescent control” value: 0.0343% [at 46 µM] for the first, 0.0099% [at 46 µM] for the second.

With `CCCCN(CCCC)C(=S)[S-].CCCCN(CCCC)C(=S)[S-].[Ni+2]` the “fluorescence, % of fluorescent control” value was 0.002% [at 46 µM].

assay: qHTS assay to test for compound auto fluorescence at 535 nm (green) in HepG2 cell free culture (AID 720686); conditions: Cell-free medium, green autofluorescence 485/535 nm; series mostly up to 91.3 µM; fluorescence, % of fluorescein control: at the top concentration

Compared with `CSC(=O)c1c(C(F)F)nc(C(F)(F)F)c(C(=O)SC)c1CC(C)C`, `FC(F)C(F)(F)OCC(Cn1cncn1)c1ccc(Cl)cc1Cl` (centres undefined) is higher in “fluorescence, % of fluorescein control” value: 0.0159% for the first, 0.0247% for the second.

Going from `CCOP(=O)(OCC)Oc1cc(C)nc(C(C)C)n1` to `CCOP(=S)(OCC)Oc1cc(C)nc(N(CC)CC)n1`, the “fluorescence, % of fluorescein control” value rises from -0.0482% to 0.03%.

Going from `CCOP(=O)(Sc1ccccc1)Sc1ccccc1` to `Nc1ccccc1-c1ccccc1`, the “fluorescence, % of fluorescein control” value rises from -0.0004% to 0.0076%.

First: CCC1COC(Cn2cncn2)(c2ccc(Cl)cc2Cl)O1 (centres undefined)
Second: Clc1ccc(C(Cl)(Cl)Cl)cc1Cl
The “fluorescence, % of fluorescein control” value of the first is higher: 0.154% for the first, 0.0452% for the second.

Going from `Nc1nc(N)nc(Cl)n1` to `Oc1cc(Cl)cc(Cl)c1`, the “fluorescence, % of fluorescein control” value falls from 0.0065% to -0.207%.

Compared with `C[C@H]1[C@H](c2ccc(Cl)cc2)SC(=O)N1C(=O)NC1CCCCC1`, `Cc1cnc2c(C(=O)O)c(Cl)ccc2c1` is higher in “fluorescence, % of fluorescein control” value: -0.0136% for the first, -0.0013% for the second.

First: CCOP(=O)(OCC)Oc1nc(Cl)c(Cl)cc1Cl
Second: CCOP(=S)(NC(C)C)Oc1ccccc1C(=O)OC(C)C (centres undefined)
The “fluorescence, % of fluorescein control” value of the first is lower: -0.169% for the first, 0.202% for the second.

Going from `O=S1(=O)OCC2C(CO1)C1(Cl)C(Cl)=C(Cl)C2(Cl)C1(Cl)Cl` (centres undefined) to `CC1(C)[C@H](/C=C2\CCSC2=O)[C@@H]1C(=O)OCc1coc(Cc2ccccc2)c1`, the “fluorescence, % of fluorescein control” value falls from -0.0083% to -0.0145%.

Compared with `C#CCO`, `S=C=NCCc1ccccc1` is lower in “fluorescence, % of fluorescein control” value: 0.0073% for the first, -0.101% for the second.

Going from `CCCCCCCc1ccc(O)cc1` to `CCCCC(CC)COC(=O)c1ccccc1C(=O)OCC(CC)CCCC` (centres undefined), the “fluorescence, % of fluorescein control” value falls from 0.0367% to -0.166%.

First: COC(=O)/C=C(\C)OP(=O)(OC)OC
Second: C=CCOC(=O)c1ccccc1N
The “fluorescence, % of fluorescein control” value of the first is lower: 0.0748% for the first, 0.0752% for the second.

Going from `NC1CCC(CC2CCC(N)CC2)CC1` (centres undefined) to `Nc1ccc(N=Nc2ccccc2)cc1`, the “fluorescence, % of fluorescein control” value falls from -0.145% to -0.298%.

For `c1ccc(Nc2ccc(Nc3ccccc3)cc2)cc1`, the “fluorescence, % of fluorescein control” value was -0.106%.

Compared with `ClCBr`, `CCN(CC)CCc1c[nH]c2ccccc12` is higher in “fluorescence, % of fluorescein control” value: -0.0154% [at 95.7 µM] for the first, 0.0031% [at 95.7 µM] for the second.

First: CC(Cc1ccc2c(c1)OCO2)NO (centres undefined)
Second: COc1ccc2[nH]cc(CCN(C(C)C)C(C)C)c2c1
The “fluorescence, % of fluorescein control” value of the first is lower: -0.0205% [at 95.7 µM] for the first, -0.01% [at 95.7 µM] for the second.

For `C[N+]1(C)[C@@H]2CC[C@H]1CC(OC(=O)C(CO)c1ccccc1)C2` (some centres undefined), the Potency was “inactive”.
In the case of `Clc1ccc(C(c2ccc(Cl)cc2)C(Cl)Cl)cc1`, the Potency is reported as “inactive”.
With `CN(C)C(=S)SSC(=S)N(C)C` the Potency was “inactive”.

First: O=C(O)CCCCCCNC1c2ccccc2CCc2ccccc21
Second: Oc1ccc2[nH]cc(CCCCN3CC=C(c4ccccc4)CC3)c2c1
The “fluorescence, % of fluorescein control” value of the first is lower: -0.213% [at 46 µM] for the first, 0.107% [at 46 µM] for the second.

Going from `CC1=C2C[C@H]3[C@@H](CC=C4C[C@@H](O)CC[C@@]43C)[C@@H]2CC[C@]12O[C@@H]1C[C@H](C)CN[C@H]1[C@H]2C` to `CCN(CC)Cc1nccn1-c1ccc([N+](=O)[O-])cc1C(=O)c1ccccc1Cl`, the “fluorescence, % of fluorescein control” value rises from 0.0245% [at 46 µM] to 0.0268% [at 46 µM].

With `CCCCN(CCCC)C(=S)[S-].CCCCN(CCCC)C(=S)[S-].[Ni+2]` the “fluorescence, % of fluorescein control” value was 0.106% [at 46 µM].
